Results on 14 molecules are retold here after PubChem BioAssay (EPA / NIEHS).

The source holds several records for some structures; these can differ, active in one and inactive in another. Activity calls are given as the source filed them. The calls were made as follows: active = hit-call score of the fitted dose curve at least 0.9, where 1 is the maximum; inactive = score below 0.9.

The target of assay [1] is Transcription factor E2F1 (Homo sapiens) (UniProt Q01094). Nature of the assay: ATG_E2F_CIS: Attagene CIS-FACTORIAL HepG2 Assay for human E2F Transcription Factor 1 (AID 2282935). To be noted: HepG2 Attagene cis-reporter, E2F reporter RNA transcripts; actives raise or lower the signal. In outline:
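Total RNA from 24 h-treated, reporter-transfected HepG2 cells undergoes DNase I treatment, oligo(dT) reverse transcription, PCR and 6-FAM primer extension before capillary electrophoresis.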

The nature of assay [2]: ATG_E_Box_CIS: Attagene CIS-FACTORIAL HepG2 Assay for human Enhancer Box (E-box) (AID 2282936). To be noted: HepG2 E-box cis-reporter transcription, actives raise or lower the signal. In outline:
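DMSO served as negative control and baseline for bidirectional fitting. Human hepatoma HepG2 cells, transiently transfected with cis-reporter constructs, were dosed 24 h; reporter mRNA read by RT-PCR and capillary electrophoresis.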

Assay [3] is described as follows: ATG_M_61_CIS: Attagene CIS-FACTORIAL HepG2 Assay for M61 Transcription Factor (Internal Marker) (AID 2282937). To be noted: HepG2 Attagene CIS-FACTORIAL M61 internal marker reporter; actives raise or lower the signal. In outline: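 Readout is reporter mRNA by RT-PCR, fluorescent primer extension and capillary electrophoresis, with gain or loss fitted relative to DMSO. Transfected HepG2 cells carrying endogenous-TF-driven cis reporters were exposed to chemicals for 24 hours.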

Assay [4] in a line: ATG_EGR_CIS: Attagene CIS-FACTORIAL HepG2 Assay for human Early Growth Response 1 (EGR1) (AID 2282938). To be noted: HepG2 Attagene CIS-FACTORIAL EGR reporter mRNA; actives raise or lower the signal. In short, it runs like this:
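After 24 h compound exposure, RNA from reporter-transfected HepG2 cells was reverse-transcribed, PCR-amplified, fluorescently labelled and resolved by capillary electrophoresis. EGR1 reporter transcript changes, up or down, were fitted against DMSO, reflecting endogenous transcription-factor activity.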

Assay [5] can be described thus: ATG_M_19_CIS: Attagene CIS-FACTORIAL HepG2 Assay for M19 Transcription Factor (Internal Marker) (AID 2282939). To be noted: HepG2 Attagene CIS-FACTORIAL M19 internal marker reporter; actives raise or lower the signal. In outline: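 Readout: fluorescent reporter-transcript fragments by capillary electrophoresis after RT-PCR. Human HepG2 liver cells carried transfected MRTU constructs reporting endogenous transcription-factor activity; exposure 24 h. Gain or loss of signal fitted relative to DMSO.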

Assay [6] in a line: ATG_ERE_CIS: Attagene CIS-FACTORIAL HepG2 Assay for Estrogen Response Element (ERE) (AID 2282940). To be noted: HepG2 ERE cis-reporter, Attagene RNA transcript; actives raise or lower the signal. In short, it runs like this:
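Readout: reporter mRNA induction by RT-PCR, FAM-labelled primer extension, HpaI digestion and capillary electrophoresis, 24 h after dosing transfected HepG2 cells. Endogenous transcription factors act on cis-element-regulated reporters. Gain or loss fitted against DMSO.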

Assay [7] is described as follows: ATG_Ets_CIS: Attagene CIS-FACTORIAL HepG2 Assay for human Erythroblast Transformation Specific (ETS) (AID 2282941). To be noted: HepG2 ETS cis-reporter transcription, actives raise or lower the signal. In outline:
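HepG2 cells transfected with multiple cis-regulated reporter units measuring endogenous ETS-driven transcription, 24 h after dosing. Reporter mRNA quantified by RT-PCR with capillary electrophoresis; bidirectional fit relative to DMSO.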

The target of assay [8] is Hepatocyte nuclear factor 3-beta (Homo sapiens) (UniProt Q9Y261). Nature of the assay: ATG_FoxA2_CIS: Attagene CIS-FACTORIAL HepG2 Assay for human Forkhead box A2 (FOXA2) (AID 2282942). To be noted: HepG2 cis-reporter transcription factor activity, 24 h; actives raise or lower the signal. In short, it runs like this: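 Endogenous transcription factor activity is captured via cis-element-driven reporter transcripts in transfected HepG2. Total RNA taken at 24 h post-dosing; labelled RT-PCR products resolved by capillary electrophoresis. Gain or loss fitted versus DMSO.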
Hepatocyte nuclear factor 3-beta (Homo sapiens), sequence (Q9Y261 whole entry, looked up): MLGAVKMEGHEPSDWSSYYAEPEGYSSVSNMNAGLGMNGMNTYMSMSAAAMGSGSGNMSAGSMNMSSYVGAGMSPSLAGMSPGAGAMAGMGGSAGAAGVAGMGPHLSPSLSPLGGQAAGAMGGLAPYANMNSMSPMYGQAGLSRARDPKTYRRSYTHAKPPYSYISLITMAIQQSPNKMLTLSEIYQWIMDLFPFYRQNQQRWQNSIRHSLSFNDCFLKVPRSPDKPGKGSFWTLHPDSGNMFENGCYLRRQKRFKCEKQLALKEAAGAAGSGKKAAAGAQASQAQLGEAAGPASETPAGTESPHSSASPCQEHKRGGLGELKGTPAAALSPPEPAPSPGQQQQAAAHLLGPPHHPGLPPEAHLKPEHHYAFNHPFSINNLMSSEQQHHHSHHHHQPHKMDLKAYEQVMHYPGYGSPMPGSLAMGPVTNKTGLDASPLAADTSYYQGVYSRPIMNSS

Assay [9] in a line: ATG_FoxO_CIS: Attagene CIS-FACTORIAL HepG2 Assay for human Forkhead box O (FoxO) (AID 2282943). To be noted: HepG2 Attagene cis-reporter, FoxO element, mRNA; actives raise or lower the signal. In short, it runs like this:
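Endogenous transcription factor activity read from multiplexed cis-promoter reporter transcripts in transiently transfected HepG2, 24 h after dosing. Reporter RNA measured via RT-PCR plus capillary electrophoresis of FAM-labeled products; gain or loss relative to DMSO.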

Assay [10] can be described thus: ATG_GATA_CIS: Attagene CIS-FACTORIAL HepG2 Assay for human GATA Binding Protein (AID 2282944). To be noted: HepG2 GATA cis-element reporter, Attagene multiplex mRNA; actives raise or lower the signal. In short, it runs like this: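 Read-out: fluorescent reporter mRNA fragments resolved by capillary electrophoresis after RT-PCR. Human liver HepG2 cells carried transiently transfected cis-regulated reporter constructs; chemicals incubated 24 h; gain or loss of signal fitted relative to DMSO.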

Transcription factor E2F1 (Homo sapiens), sequence (Q01094 whole entry, looked up): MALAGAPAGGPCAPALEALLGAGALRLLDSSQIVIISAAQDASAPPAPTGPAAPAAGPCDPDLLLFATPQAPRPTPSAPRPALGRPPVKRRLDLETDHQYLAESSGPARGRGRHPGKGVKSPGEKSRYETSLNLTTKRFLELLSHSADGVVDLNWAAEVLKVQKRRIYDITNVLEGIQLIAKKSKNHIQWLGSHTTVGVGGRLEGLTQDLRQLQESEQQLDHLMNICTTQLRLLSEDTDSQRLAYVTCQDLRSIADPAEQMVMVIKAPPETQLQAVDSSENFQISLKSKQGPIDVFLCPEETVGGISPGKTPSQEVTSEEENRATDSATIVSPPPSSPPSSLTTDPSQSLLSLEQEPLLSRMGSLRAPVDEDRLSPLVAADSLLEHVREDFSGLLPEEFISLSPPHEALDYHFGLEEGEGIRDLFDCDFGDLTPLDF

The term AC50 denotes the midpoint of the concentration-response curve, whichever way the signal moves. Take `COP(=S)(OC)Oc1ccc(SC)c(C)c1`: the outcome in assay [1], in assay [2], in assay [3], in assay [4], in [5] and in [7] was inactive. Besides, the result in assay [8], in assay [9] and in [10] was inactive. For the same molecule, the concentration at half-maximal activity (AC50) in assay [6] is 17.7 µM (active).
`O=C(O)COc1ccc(Cl)cc1Cl`: the molecule was called inactive in assay [1], in [2], in [3], in assay [4], in assay [5] and in [7]. Moreover, the call in assay [8], in assay [9] and in assay [10] was inactive.
In the case of `O=C(O)CCCOc1ccc(Cl)cc1Cl`, the result in assay [1], in [2], in assay [3], in assay [4], in assay [5] and in assay [7] was inactive. Besides, the result in assay [8], in assay [9] and in assay [10] was inactive.
`CCC(C)(C)C(=O)OC1=C(c2ccc(Cl)cc2Cl)C(=O)OC12CCCCC2`: the result in assay [1], in assay [2], in assay [3], in [4], in assay [5] and in [6] was inactive. For the same molecule, the molecule was called inactive in assay [8], in assay [9] and in assay [10]. Further, in [7], the AC50 was 1.69 µM (active).
For `CC(C)N(C(=O)COc1nnc(C(F)(F)F)s1)c1ccc(F)cc1`, the molecule was called inactive in assay [1], in assay [2], in [3], in assay [4], in assay [5] and in [6]. Besides, the molecule was called inactive in [8], in assay [9] and in assay [10]. In addition, the AC50 in [7] was 15.6 µM (active).
Consider `CNC(=O)/C=C(\C)OP(=O)(OC)OC`, for which the outcome in assay [1], in assay [2], in assay [3], in [4], in [5] and in [6] was inactive. The molecule was classed as inactive in assay [7], in assay [8], in assay [9] and in [10].
For `CCOCN(C(=O)CCl)c1c(C)cccc1CC`, the call in assay [1], in assay [2], in assay [3], in [4], in assay [5] and in assay [6] was inactive. The outcome in assay [7], in assay [8], in assay [9] and in [10] was inactive.
For the molecule `CC(C)(C)C(O)/C(=C\c1ccc(Cl)cc1Cl)n1cncn1` (configuration not stated), the molecule was classed as inactive in [1], in assay [2], in assay [3], in assay [4], in [5] and in assay [6]. The result in assay [7], in assay [8], in assay [9] and in assay [10] was inactive.
As for `N#CN`, the call in assay [1], in assay [2], in assay [3], in assay [4], in [5] and in assay [6] was inactive. In addition, the call in assay [7], in assay [8], in assay [9] and in assay [10] was inactive.
As to `COP(=S)(OC)Oc1ccc([N+](=O)[O-])cc1`, the outcome in [1], in assay [2], in assay [3], in [4], in [5] and in assay [6] was inactive. Besides, the molecule was classed as inactive in assay [7], in [8], in assay [9] and in assay [10].
In the case of `CC1(C)C(C=C(Cl)Cl)C1C(=O)OC(C#N)c1ccc(F)c(Oc2ccccc2)c1` (configuration not stated), the outcome in [1], in [2], in assay [3], in assay [4], in assay [5] and in [6] was inactive. The call in assay [7], in assay [8], in assay [9] and in assay [10] was inactive.
Take `CCN(CC)C(=O)SCc1ccc(Cl)cc1`: the call in [1], in assay [2], in assay [3], in assay [5], in [6] and in assay [7] was inactive. For the same molecule, the call in assay [8], in [9] and in [10] was inactive. In addition, in assay [4], the half-maximal activity concentration (AC50) was 23.5 µM (active).
Consider `CCS(=O)(=O)c1cccnc1S(=O)(=O)NC(=O)Nc1nc(OC)cc(OC)n1`, for which the molecule was classed as inactive in [1], in assay [2], in assay [3], in assay [4], in [5] and in assay [7]. For the same molecule, the outcome in assay [8], in assay [9] and in [10] was inactive.
`COC(=O)c1ccccc1S(=O)(=O)NC(=O)Nc1nc(C)nc(OC)n1`: the molecule was called inactive in [1], in assay [2], in assay [3], in assay [4], in assay [5] and in assay [7]. Moreover, the molecule was classed as inactive in assay [8], in [9] and in [10]. The half-maximal activity concentration (AC50) in [9] was 75.5 µM (active).
